Shown are actives, neighbours in structure and some others; about 12% of the full set was active somewhere.
ALDH1A1 block: blocks purified human ALDH1A1 activity | P00352 | Purified ALDH1A1, NADH fluorescence, propionaldehyde substrate | 220,000 compounds, 7.3% hits | Potency, µM (top dose mostly 75.3 µM), actives largely listed as inhibitors; active = well fitted inhibition curve with a large enough effect, not every such curve was filed as active; inconclusive = small, poorly fitted or top-dose-only effect, or another doubt; inactive = no such curve, though single readings can be large or run the other way
VP16 counter: inhibits Gal4-VP16 luciferase reporter, ROR gamma counter-screen; 310,000 compounds, 3.5% hits; Potency, µM (doses to about 53.6 µM), most hits filed as inhibitors; Drosophila S2 Gal4-VP16 UAS-luciferase, luminescence, 20 h;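 note: Gal4-VP16 expression switched on by copper sulfate through the metallothionein promoter; nearly all actives have a fitted effect of over 50% in size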
RORg inh: ROR gamma (mouse) transcription inhibition. P51450. Drosophila S2 Gal4-RORgamma UAS-luciferase reporter, 20 h. Potency, µM (titrated, usually from 53.6 µM), hits mostly inhibitors. 310,000 compounds, 5.4% hits. AID 2551; note: nearly all actives have a fitted effect of over 60% in size
Target sequence (P51450 whole entry, looked up, the tested form may be a part): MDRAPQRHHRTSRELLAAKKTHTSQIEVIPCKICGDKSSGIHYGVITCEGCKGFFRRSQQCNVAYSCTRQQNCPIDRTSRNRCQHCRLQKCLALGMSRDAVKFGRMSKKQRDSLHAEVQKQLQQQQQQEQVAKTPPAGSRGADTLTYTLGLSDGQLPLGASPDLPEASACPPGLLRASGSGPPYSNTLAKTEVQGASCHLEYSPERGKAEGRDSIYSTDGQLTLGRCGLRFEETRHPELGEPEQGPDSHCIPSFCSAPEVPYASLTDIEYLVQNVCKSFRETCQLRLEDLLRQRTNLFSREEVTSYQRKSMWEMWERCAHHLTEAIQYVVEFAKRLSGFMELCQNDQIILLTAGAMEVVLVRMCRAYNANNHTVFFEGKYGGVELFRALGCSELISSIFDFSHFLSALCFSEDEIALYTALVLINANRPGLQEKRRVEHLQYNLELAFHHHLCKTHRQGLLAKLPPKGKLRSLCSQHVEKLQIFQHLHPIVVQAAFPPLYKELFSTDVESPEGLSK
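In this cell-based reporter format, copper sulfate (700 uM final) drives Gal4–ROR gamma fusion expression from a metallothionein promoter in Drosophila Schneider cells; compounds preincubated 1 hr, reporter read after 20 hr at ambient temperature.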
Sfp PPTase inh: Sfp phosphopantetheinyl transferase inhibition; 310,000 compounds, 3.5% hits; Biochemical Sfp PPTase activity, qHTS; AID 1490; Q9F4F7; Potency, µM, hits mostly inhibitors;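 note: the enzyme is Sfp with the accession as filed and its product quenches rhodamine fluorescence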
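Fluorescence-quenching assay with 15 nM Sfp, 5 uM rhodamine-CoA and 12.5 uM BHQ-2-labelled ybbR peptide in pH 7.6 Hepes/MgCl2 buffer. Enzyme was pre-incubated with compound for 15 min at room temperature. Rate was taken from the 30-min fluorescence change (525/598 nm).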
PLK1 PBD block: PLK1 (human) polo-box domain binding inhibition; 360,000 compounds, 2.8% hits; Potency, µM, actives largely listed as inhibitors; AID 720504; P53350; Plk1 PBD binding of FITC phosphopeptide, fluorescence polarization; note: series mostly up to about 57 µM; nearly all actives have a fitted effect of over 65% in size
Of the large screens only hits and unclear results are named; the others gave an inactive call; ! = a repeat was not active. Unless noted, calls come from the whole dose curve; as a rule, active = well fitted curve in the direction sought with a large enough effect; inconclusive = small, poorly fitted or top-dose-only effect, or another doubt; inactive = no such curve, though single readings can be large; an effect the other way counts as inactive or inconclusive.

Cc1ccc(S(=O)(=O)CCCS(=O)(=O)c2ccc(C)cc2)cc1	ALDH1A1 block inconclusive
CCCCN1C(=O)CCC(C(=O)O)C1c1ccc([N+](=O)[O-])cc1 (stereo unspecified)	none (no result: ALDH1A1 block)
CCC1=NN(C(=O)c2ccc(Br)cc2)C(O)(c2ccccc2)C1 (stereo unspecified)	VP16 counter 7.1µM, RORg inh 13µM
O=C(CCS(=O)(=O)c1cccc2nonc12)NCc1ccc(Cl)cc1	ALDH1A1 block 8.9µM
CCC(=O)NC(=S)Nc1ccc(NC(=S)NC(=O)c2ccccc2)cc1	ALDH1A1 block 25µM, VP16 counter inconclusive, RORg inh 3.2µM
COc1ccc(OC)c(/C=C/c2ccc3cccc(O)c3n2)c1	VP16 counter 4.5µM, RORg inh 2.5µM (no result: ALDH1A1 block, PLK1 PBD block)
CCCCC1S/C(=N/N=C/c2ccco2)NC1=O (stereo unspecified)	VP16 counter 2µM, RORg inh 0.447µM
O=S(=O)(C/C(=C/CO)S(=O)(=O)c1ccccc1)c1ccccc1	ALDH1A1 block 12.6µM, VP16 counter 4.47µM, RORg inh 3.98µM, PLK1 PBD block inconclusive
C=C1CCN(C(CC(C)C)C(=O)NN2CCOCC2)S(=O)(=O)c2ccccc21 (stereo unspecified)	none (no result: ALDH1A1 block, PLK1 PBD block)
O=C(NN1C(=O)c2ccccc2C1=O)c1ccc2c(c1)C(=O)N(CC1CCCO1)C2=O (stereo unspecified)	none (no result: ALDH1A1 block)
C/C(=N\N=C1/NC(=O)C(C)S1)c1ccco1 (stereo unspecified)	RORg inh 11.2µM
Nc1ccc2c(c1)C(=O)N(CC1CCCO1)C2=O (stereo unspecified)	ALDH1A1 block 8.9µM
S=C1NCN(Cc2cccnc2)CN1	none
Cc1ccc(/C=N/n2cnc3sc(C)c(C)c3c2=O)o1	ALDH1A1 block inconclusive, PLK1 PBD block 21µM
COc1ccccc1C(=O)Nc1ccc2c(c1)CCCN2C(=O)c1cccs1	none (no result: ALDH1A1 block)
COc1ccc(OC)c2[nH]c(=O)c(CCNC(=O)c3cc4ccccc4o3)cc12	ALDH1A1 block inconclusive
COc1ccc(S(=O)(=O)NC(=O)C2(C)CCN2C(=O)C2CC2)cc1 (stereo unspecified)	none (no result: ALDH1A1 block, VP16 counter, RORg inh, Sfp PPTase inh)
O=C(c1ccco1)N1CCN(C2CN(Cc3cn(Cc4ccccc4C(F)(F)F)nn3)S(=O)(=O)C2)CC1 (stereo unspecified)	none (no result: ALDH1A1 block, VP16 counter, RORg inh, Sfp PPTase inh)
COc1ccc(CCNC(=O)c2cc(S(=O)(=O)N(C)c3ccccc3)ccc2Cl)cc1	PLK1 PBD block 15µM
Cc1cc(Cl)nc(-n2nc(C)cc2C)n1	VP16 counter 13µM, RORg inh 3.5µM (no result: ALDH1A1 block)
CSc1ccccc1C(=O)NCCSC(C)(C)C	none
O=C(CN1C(=O)/C(=C/c2ccc(Cl)cc2)SC1=S)NC1C=CS(=O)(=O)C1 (stereo unspecified)	VP16 counter inconclusive, Sfp PPTase inh 40µM (no result: ALDH1A1 block)
CSc1sc(C(=O)NNC(C)=O)c2c1C1(CCC2)SCCS1	ALDH1A1 block inconclusive
CCCn1nnc(NC(=S)NC(=O)c2cccs2)n1	ALDH1A1 block inconclusive, VP16 counter 5.6µM, RORg inh 2µM, Sfp PPTase inh 40µM
CC(=O)C(=Cc1cc(C)n(-c2ccccc2)c1C)C(C)=O	ALDH1A1 block inconclusive
CCCCC/C=C\C/C=C\CCCCCCCC(=O)O	ALDH1A1 block 18µM! (no result: PLK1 PBD block)
CC(C)C[C@H](NC(=O)C1CCN(S(=O)(=O)c2ccccc2)CC1)C(=O)NCc1ccncc1	PLK1 PBD block inconclusive (no result: ALDH1A1 block)
S=C(Nc1ccccc1)Nc1ccccc1Br	RORg inh inconclusive
Cc1cc(C)n(-c2nc(C)nc(N)n2)n1	RORg inh 14µM, PLK1 PBD block 12µM
N#C/C(=C\c1ccc(F)c(Cl)c1)S(=O)(=O)c1ccccn1	PLK1 PBD block 12µM (no result: ALDH1A1 block)
Cc1ccc(NCc2cccc(B(O)O)c2)cc1	none (no result: ALDH1A1 block, VP16 counter, RORg inh, Sfp PPTase inh)
Cc1cc(Cl)ccc1C(=O)C1CCCN(C(=O)c2cccc(N3CCCC3=O)c2)C1 (stereo unspecified)	RORg inh inconclusive, PLK1 PBD block 24µM (no result: ALDH1A1 block)
CCOC(=O)c1sc(NC(=O)c2cc3ccccc3o2)nc1C	VP16 counter inconclusive, RORg inh 3.98µM
CC(C)[C@H](NC(=O)c1ccco1)C(=O)OCC(=O)c1ccc(Br)s1	none (no result: ALDH1A1 block, VP16 counter, RORg inh, Sfp PPTase inh)
COC(=O)C1=C(C)OC(N)=C(C#N)C1c1c(C)nn(-c2ccccc2)c1Cl (stereo unspecified)	none
Nc1cccc2c1C(=O)N(C(=O)/C=C/c1ccc(F)cc1)C2=O	ALDH1A1 block inconclusive, RORg inh 13µM, PLK1 PBD block inconclusive
S=c1[nH]nc(Nc2cccc3ccccc23)s1	Sfp PPTase inh 39.8µM, PLK1 PBD block inconclusive (no result: ALDH1A1 block)
Cc1noc(C)c1C(=O)N1CCC2(CCN(Cc3ccccc3)CC2)CC1	none (no result: PLK1 PBD block)
